Inconclusive results are not listed. Active and inactive are the calls of the source. Calls come from the whole dose curve; as a rule, active = well fitted curve in the direction sought with a large enough effect; inconclusive = small, poorly fitted or top-dose-only effect, or another doubt; inactive = no such curve, though single readings can be large; an effect the other way counts as inactive or inconclusive.
Columns and labels:
[1] = qHTS of pediatric cancer cell lines to identify multiple opportunities for drug repurposing: Primary screen for SK-N-MC cells (AID 1347093); note: series mostly up to about 46 µM
Method in brief: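 Metabolically active cells were quantified by ATP-dependent luminescence (CellTiter-Glo, 15 min at room temperature) following 48 h treatment. Cells had been plated at 500-1,000 per well and settled for 5 h beforehand.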

[2] = qHTS of pediatric cancer cell lines to identify multiple opportunities for drug repurposing: Primary screen for BT-37 cells (AID 1347094); note: series mostly up to about 57 µM
Method in brief: (§1)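 Quantitative HTS format: each compound titrated (MIPE 11 points from 0.78 nM, NPC 8 points from 0.59 nM) onto cells plated 5 hours earlier. After 48 h at 37 degrees C, CellTiter-Glo luminescence was recorded.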

[3] = qHTS of pediatric cancer cell lines to identify multiple opportunities for drug repurposing: Primary screen for NB-EBc1 cells (AID 1347095)
Method in brief: as §1

[4] = qHTS of pediatric cancer cell lines to identify multiple opportunities for drug repurposing: Primary screen for U-2 OS cells (AID 1347096); note: nearly all actives have a fitted effect of over 50% in size
Method in brief: (§2)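 Cells (500-1,000/well) rested 5 h, then received compounds for 48 h; metabolically active cells were measured by CellTiter-Glo luminescence. Final concentrations spanned up to 46 µM (MIPE, 11-point) or 0.59 nM-46 µM (NPC, 8-point) in primary screens, 11-point in follow-ups.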

[5] = qHTS of pediatric cancer cell lines to identify multiple opportunities for drug repurposing: Primary screen for Saos-2 cells (AID 1347097); note: nearly all actives have a fitted effect of over 40% in size
Method in brief: as §1

[6] = qHTS of pediatric cancer cell lines to identify multiple opportunities for drug repurposing: Primary screen for SK-N-SH cells (AID 1347098);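 note: DMSO served as neutral control and bortezomib at 2.3 µM as positive control; nearly all actives have a fitted effect of over 65% in size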
Method in brief: as §2

[7] = qHTS of pediatric cancer cell lines to identify multiple opportunities for drug repurposing: Primary screen for NB1643 cells (AID 1347099); note: nearly all actives have a fitted effect of over 50% in size
Method in brief: as §1

[8] = qHTS of pediatric cancer cell lines to identify multiple opportunities for drug repurposing: Primary screen for LAN-5 cells (AID 1347100)
Method in brief: as §2

[9] = qHTS of pediatric cancer cell lines to identify multiple opportunities for drug repurposing: Primary screen for BT-12 cells (AID 1347101); note: nearly all actives have a fitted effect of over 25% in size
Method in brief: as §2

[10] = qHTS of pediatric cancer cell lines to identify multiple opportunities for drug repurposing: Primary screen for Rh18 cells (AID 1347102); note: nearly all actives have a fitted effect of over 65% in size
Method in brief: as §2

Measured: Potency

O=C(O)CCCC[P+](c1ccccc1)(c1ccccc1)c1ccccc1
inactive: all assays above

CC(CCc1ccc2c(c1)OCO2)NN (stereo unspecified)
inactive: all assays above

Fc1ccc(C(c2ccc(F)cc2)N2CCNCC2)cc1
inactive: all assays above

CCOC(=O)C(=O)c1csc(NC=O)n1
not listed: [10]
inactive: all other assays above

Cc1ccc(-c2ccccc2C#N)cc1
inactive: all assays above

CN1Cc2cc(C(=O)N3CCC(C4CCNCC4)CC3)ccc2N[C@@H](CC(=O)O)C1=O
inactive: all assays above

COc1cc(NS(=O)(=O)c2ccc(N)cc2)nc(C)n1
inactive: all assays above

C[C@H]1C[C@H](O)c2ccsc2S1(=O)=O
inactive: all assays above

CCC(C(=O)NC(=O)NC(C)=O)c1ccccc1 (stereo unspecified)
inactive: all assays above

CC1(C)O[C@@H]2C[C@H]3[C@@H]4C[C@H](F)C5=CC(=O)C=C[C@]5(C)[C@@]4(F)[C@@H](O)C[C@]3(C)[C@]2(C(=O)CO)O1
not listed: [10]
inactive: all other assays above

[O-][n+]1cccc(/C(Cl)=N/OC[C@@H](O)CN2CCCCC2)c1
not listed: [10]
inactive: all other assays above

CN1CCC(=C2c3ccccc3CCc3cccnc32)CC1
inactive: all assays above

O=C1Cc2cc(Cl)ccc2N1
inactive: all assays above

O=C(O)C(=O)Nc1cccc(-c2nn[nH]n2)c1
inactive: all assays above

CCOC(=O)C(O)c1ccccc1 (stereo unspecified)
inactive: all assays above

C[N+]1(CC2COC(c3ccccc3)(c3ccccc3)O2)CCCCC1 (stereo unspecified)
not listed: [10]
inactive: all other assays above

COc1ccc(/C(C)=C/C(=O)O)c(OC)c1
inactive: all assays above

Cc1nc([N+](=O)[O-])cn1-c1ccc([N+](=O)[O-])cc1
inactive: all assays above

Cc1ccc(O)cc1
inactive: all assays above

O=C(CCCCCCCCC#CI)Oc1ccccc1
inactive: all assays above

Cc1cc(O)c2c(O)c3c(O)cccc3cc2c1
inactive: all assays above
